Source: PubChem BioAssay AID1159580 (chemical genetic matrix, 2015)
The whole screen tested about 5,500 compounds, of which about 2,000 (36%) were called active. Inconclusive results (about 18%) are left out. No stated cut-off is given here; in the data, active means normalized growth mostly below about 0.91 (no sharp cut-off); inconclusive means no clear call, values can overlap the other calls; inactive means mostly above about 0.92. This is one part of the list.

Assay: chemical genetic growth profiling, strain panel (AID 1159580);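 further: tested at 20 µM; growth read once vehicle control cultures reached saturation at 30 °C; 1 = growth at the plate median or of vehicle wells; lower values mean less growth of the strain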
Conditions: growth OD

Measured: normalized growth

COP(=S)(OC)Oc1ccc(SC)c(C)c1
active: S. cerevisiae deletion strains, locus YLR320W, strain mms22, active compounds read low 0.857 | S. cerevisiae deletion strains, locus YNL071W, strain lat1, active compounds read low 0.879
inactive: S. cerevisiae deletion strains, locus YJR075W, strain HOC1, active compounds read low 1.01 | S. cerevisiae deletion strains, locus YKL009W, strain mrt4, active compounds read low 0.942 | S. cerevisiae deletion strains, locus YKL068W, active compounds read low 0.996 | S. cerevisiae deletion strains, locus YKL085W, strain MDH1 (second series), active compounds read low 0.999 | S. cerevisiae deletion strains, locus YKL085W, strain MDH1, active compounds read low 0.999 | S. cerevisiae deletion strains, locus YKL160W, strain elf1, active compounds read low 0.999 | S. cerevisiae deletion strains, locus YKL190W, strain CNB1, active compounds read low 1 | S. cerevisiae deletion strains, locus YKR001C, strain vps1, active compounds read low 0.986 | S. cerevisiae deletion strains, locus YKR026C, strain gcn3, active compounds read low 1.01 | S. cerevisiae deletion strains, locus YKR091W, strain srl3, active compounds read low 0.995 | S. cerevisiae deletion strains, locus YLL001W, strain dnm1, active compounds read low 0.986 | S. cerevisiae deletion strains, locus YLL026W, active compounds read low 0.972 | S. cerevisiae deletion strains, locus YLL041C, strain sdh2, active compounds read low 1 | S. cerevisiae deletion strains, locus YLR027C, strain aat2, active compounds read low 0.988 | S. cerevisiae deletion strains, locus YLR039C, strain RIC1, active compounds read low 1.02 | S. cerevisiae deletion strains, locus YLR058C, strain SHM2, active compounds read low 1.01 | S. cerevisiae deletion strains, locus YLR102C, strain apc9, active compounds read low 0.985 | S. cerevisiae deletion strains, locus YLR221C, strain rsa3, active compounds read low 0.92 | S. cerevisiae deletion strains, locus YLR258W, strain gsy2, active compounds read low 0.979 | S. cerevisiae deletion strains, locus YLR262C, strain YPT6 (second series), active compounds read low 0.949 | S. cerevisiae deletion strains, locus YLR262C, strain YPT6, active compounds read low 1.01 | S. cerevisiae deletion strains, locus YLR268W, strain sec22, active compounds read low 0.996 | S. cerevisiae deletion strains, locus YLR330W, strain CHS5, active compounds read low 1.01 | S. cerevisiae deletion strains, locus YLR342W, strain FKS1 (second series), active compounds read low 0.985 | S. cerevisiae deletion strains, locus YLR342W, strain FKS1, active compounds read low 0.997 | S. cerevisiae deletion strains, locus YLR357W, strain rsc2, active compounds read low 1.1 | S. cerevisiae deletion strains, locus YLR370C, strain arc18, active compounds read low 1.06 | S. cerevisiae deletion strains, locus YLR371W, strain rom2, active compounds read low 0.989 | S. cerevisiae deletion strains, locus YLR384C, strain iki3, active compounds read low 1.02 | S. cerevisiae deletion strains, locus YLR418C, strain cdc73, active compounds read low 0.984 | S. cerevisiae deletion strains, locus YML016C, strain PPZ1, active compounds read low 1.02 | S. cerevisiae deletion strains, locus YML032C, strain rad52, active compounds read low 0.979 | S. cerevisiae deletion strains, locus YML120C, strain ndi1, active compounds read low 0.997 | S. cerevisiae deletion strains, locus YML124C, strain tub3, active compounds read low 0.985 | S. cerevisiae deletion strains, locus YMR058W, strain fet3, active compounds read low 0.987 | S. cerevisiae deletion strains, locus YMR078C, strain ctf18, active compounds read low 0.975 | S. cerevisiae deletion strains, locus YMR125W, strain sto1, active compounds read low 1.05 | S. cerevisiae deletion strains, locus YMR129W, active compounds read low 1.01 | S. cerevisiae deletion strains, locus YMR205C, strain PFK2, active compounds read low 0.947 | S. cerevisiae deletion strains, locus YMR223W, strain ubp8, active compounds read low 0.982 | S. cerevisiae deletion strains, locus YMR231W, strain pep5, active compounds read low 1 | S. cerevisiae deletion strains, locus YMR263W, strain SAP30, active compounds read low 1.01 | S. cerevisiae deletion strains, locus YMR307W, strain GAS1, active compounds read low 0.908 | S. cerevisiae deletion strains, locus YNL067W, strain RPL9B, active compounds read low 1.01 | S. cerevisiae deletion strains, locus YNL128W, strain TEP1, active compounds read low 1.02 | S. cerevisiae deletion strains, locus YNL153C, strain GIM3, active compounds read low 1.02 | S. cerevisiae deletion strains, locus YNL209W, strain ssb2, active compounds read low 1.01 | S. cerevisiae deletion strains, locus YNL233W, strain BNI4, active compounds read low 0.998 | S. cerevisiae deletion strains, locus YNL248C, strain rpa49, active compounds read low 0.967 | S. cerevisiae deletion strains, locus YNL250W, strain rad50, active compounds read low 0.987 | S. cerevisiae deletion strains, locus YNL271C, strain bni1, active compounds read low 0.989 | S. cerevisiae deletion strains, locus YNL298W, strain CLA4, active compounds read low 0.981 | S. cerevisiae deletion strains, locus YNL307C, strain MCK1, active compounds read low 0.979 | S. cerevisiae deletion strains, locus YNL322C, strain KRE1 (second series), active compounds read low 1.01 | S. cerevisiae deletion strains, locus YNL322C, strain KRE1, active compounds read low 1.02 | S. cerevisiae deletion strains, locus YNR049C, strain mso1, active compounds read low 1 | S. cerevisiae deletion strains, locus YNR052C, strain pop2, active compounds read low 0.984 | S. cerevisiae deletion strains, locus YOL006C, strain TOP1, active compounds read low 1.01 | S. cerevisiae deletion strains, locus YOL012C, strain htz1 1.06 | S. cerevisiae deletion strains, locus YOL147C, strain pex11, active compounds read low 0.985 | S. cerevisiae deletion strains, locus YOR001W, strain rrp6, active compounds read low 0.99 | S. cerevisiae deletion strains, locus YOR061W, strain CKA2, active compounds read low 1.01 | S. cerevisiae deletion strains, locus YOR069W, strain VPS5, active compounds read low 1.01 | S. cerevisiae deletion strains, locus YOR070C, strain gyp1, active compounds read low 0.978 | S. cerevisiae deletion strains, locus YOR080W, strain dia2, active compounds read low 1.03 | S. cerevisiae deletion strains, locus YOR083W, strain WHI5, active compounds read low 0.951 | S. cerevisiae deletion strains, locus YOR106W, strain vam3, active compounds read low 0.968 | S. cerevisiae deletion strains, locus YOR136W, strain idh2, active compounds read low 0.985 | S. cerevisiae deletion strains, locus YOR144C, strain elg1, active compounds read low 0.992 | S. cerevisiae deletion strains, locus YOR184W, strain ser1, active compounds read low 0.958 | S. cerevisiae deletion strains, locus YOR265W, strain rbl2, active compounds read low 1.01 | S. cerevisiae deletion strains, locus YOR270C, strain vph1, active compounds read low 0.791 | S. cerevisiae deletion strains, locus YOR290C, strain snf2, active compounds read low 0.994 | S. cerevisiae deletion strains, locus YOR316C, strain cot1, active compounds read low 0.992 | S. cerevisiae deletion strains, locus YPL051W, strain arl3, active compounds read low 0.96 | S. cerevisiae deletion strains, locus YPL055C, strain LGE1, active compounds read low 1.01 | S. cerevisiae deletion strains, locus YPL078C, strain atp4, active compounds read low 0.988 | S. cerevisiae deletion strains, locus YPL106C, strain sse1, active compounds read low 1.08 | S. cerevisiae deletion strains, locus YPL240C, strain hsp82, active compounds read low 1.03 | S. cerevisiae deletion strains, locus YPL241C, strain CIN2, active compounds read low 1.01 | S. cerevisiae deletion strains, locus YPR119W, strain clb2, active compounds read low 0.981 | S. cerevisiae deletion strains, locus YPR141C, strain kar3, active compounds read low 0.988 | S. cerevisiae deletion strains, locus YPR163C, strain tif3, active compounds read low 0.98 | S. cerevisiae deletion strains, locus YPR167C, strain met16, active compounds read low 0.983 | S. cerevisiae deletion strains, strain wtn01, active compounds read low 0.989 | S. cerevisiae strains, strain wild type, active compounds read low 1.01
